Test results: PubChem BioAssay (NCATS)
Results filed as inconclusive are left out. Active and inactive are the calls of the source. Unless noted, calls come from the whole dose curve; as a rule, active = well fitted curve in the direction sought with a large enough effect; inconclusive = small, poorly fitted or top-dose-only effect, or another doubt; inactive = no such curve, though single readings can be large; an effect the other way counts as inactive or inconclusive.

Experiments:
[1] = qHTS to identify inhibitors of the type 1 interferon - major histocompatibility complex class I in skeletal muscle: primary screen against the NCATS Pharmaceutical Collection (AID 1347407);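 note: luminescence of HiBiT knocked into endogenous HLA-B as interferon-induced MHC class I level; % is set by controls: 0 for no effect and ±100 for the full control effect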
Summary of the method: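 Compounds […] were added to CRISPR-engineered HLA-B-HiBiT C25cl48 human myoblasts with 4.0 ng/ml IFN-beta. After 24 hrs at 37 C, cells were lysed and HiBiT luminescence measured.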

[2] = biological target: Protein phosphatase 1D (Homo sapiens) (UniProt O15297); assay: RapidFire Mass Spectrometry qHTS Assay for Modulators of WT P53-Induced Phosphatase 1 (WIP1) (AID 1347424);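 note: amount of dephosphorylated VEPPL-S-QETFS peptide product formed by WIP1; series mostly up to about 63 µM; plate controls were DMSO wells for no effect and GSK830371 inhibitor control at 10 µM for full effect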
Sequence of Protein phosphatase 1D (Homo sapiens) (O15297 whole entry, looked up): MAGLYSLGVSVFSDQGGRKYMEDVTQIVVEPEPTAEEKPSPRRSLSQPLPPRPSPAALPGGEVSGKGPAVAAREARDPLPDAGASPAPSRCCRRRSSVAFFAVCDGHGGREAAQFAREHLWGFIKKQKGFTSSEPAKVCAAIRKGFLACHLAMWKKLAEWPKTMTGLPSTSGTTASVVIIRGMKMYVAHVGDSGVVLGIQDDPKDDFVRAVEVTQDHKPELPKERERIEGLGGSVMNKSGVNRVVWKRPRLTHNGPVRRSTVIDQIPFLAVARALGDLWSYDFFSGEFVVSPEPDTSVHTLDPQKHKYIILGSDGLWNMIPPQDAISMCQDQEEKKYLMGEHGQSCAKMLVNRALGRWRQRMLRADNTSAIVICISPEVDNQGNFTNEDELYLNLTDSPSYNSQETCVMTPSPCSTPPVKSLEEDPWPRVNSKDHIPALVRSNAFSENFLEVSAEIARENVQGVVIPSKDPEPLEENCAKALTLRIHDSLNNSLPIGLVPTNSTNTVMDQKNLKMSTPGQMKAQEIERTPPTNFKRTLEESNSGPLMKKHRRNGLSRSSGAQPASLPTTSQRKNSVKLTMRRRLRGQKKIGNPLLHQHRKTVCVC
Summary of the method: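 WIP1 (10 nM final) was preincubated 1 h at room temperature with compounds in Tris-HCl pH 7.5, 30 mM MgCl2, TCEP, EGTA, BSA; 2 uM VEPPL-pS-QETFS phosphopeptide was added for 5 min, quenched with formic acid, and dephosphorylated product quantified by RapidFire MS.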

[3] = biological target: Protein phosphatase 1D (Homo sapiens) (UniProt O15297); assay: Rhodamine-PBP qHTS Assay for Modulators of WT P53-Induced Phosphatase 1 (WIP1) (AID 1347425); note: % of control where 0% means no effect
Summary of the method: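 Steps: enzyme with Rh-PBP sensor and compounds, room-temperature incubation of 1 hr, baseline read, addition of VEPPL-pS-QETFS (10 uM final), kinetic fluorescence reads at 525/598 nm. Activity equals final minus baseline signal.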

[4] = Primary qHTS for inhibitors of La Crosse Virus (LACV) - induced cell death in SH-SY5Y cells (AID 1508616);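 note: top concentration of the series differs between compounds; 0% = infected DMSO wells and 100% = uninfected DMSO wells; higher means more rescue of cells from virus-induced death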
Summary of the method: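 Protection against LACV-induced cell death is scored in SH-SY5Y cells exposed to compounds and virus (0.01 MOI) for 6 days. Data normalized to virus-infected DMSO wells and virus-free DMSO wells.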

[5] = biological target: Calcium and integrin-binding protein 1 (Homo sapiens) (UniProt Q99828); assay: Primary qHTS for Identification of Calcium Integrin Binding Protein 1 (CIB1) Competitor (AID 1508620);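 note: GST tagged CIB1 binding a fluorescein labelled alphaIIb integrin peptide tracer; top concentration of the series differs between compounds; % is set by controls: 0 for no effect and ±100 for the full control effect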
Sequence of Calcium and integrin-binding protein 1 (Homo sapiens) (Q99828 whole entry, looked up): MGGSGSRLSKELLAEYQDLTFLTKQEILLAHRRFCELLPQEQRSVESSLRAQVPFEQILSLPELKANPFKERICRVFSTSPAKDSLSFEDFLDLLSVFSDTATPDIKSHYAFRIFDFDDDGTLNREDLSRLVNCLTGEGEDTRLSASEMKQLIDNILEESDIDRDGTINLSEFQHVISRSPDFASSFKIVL
Summary of the method: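 Fluorescence polarization competition: CIB1-GST (1 uM final) preincubated with compound 15 min at room temperature, then FITC-labeled alphaIIb peptide (100 nM final) added for another 15 min. Polarization read at Ex 480/Em 540.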

[6] = biological target: Calcium and integrin-binding protein 1 (Homo sapiens) (UniProt Q99828); assay: Confirmatory qHTS for Identification of Calcium Integrin Binding Protein 1 (CIB1) Competitor (AID 1508617); note: % is set by controls: 0 for no effect and ±100 for the full control effect; nearly all actives have a fitted effect of over 65% in size
Summary of the method: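 Binding competition between test compounds and fluorescent alphaIIb peptide for 1 uM CIB1-GST is monitored by FP at 480/540 nm. Final compound range is up to 114 uM; unlabeled peptide serves as reference competitor.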

[7] = qHTS for inhibitors of adenylyl cyclases using a fission yeast platform: a pilot screen against the NCATS LOPAC library (AID 1347410);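 note: plate controls were DMSO vehicle for no effect and DPI positive control for full effect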
Summary of the method: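 GFP from fbp1-GFP reporter, read by Acumen laser cytometry, indicates AC inhibition in fission yeast expressing AC9, GNAS and PDE4D2. Cells grown 18 h in the dark at 30C with compounds, final up to 57 uM.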

[8] = Primary qHTS for inhibitors of SARS-S pseudo-typed particle cell entry (AID 1479145; calls by dose curve; note: nearly all actives have a fitted effect of over 45% in size; for activity change, negative = inhibition: series mostly up to about 57 µM; % is set by controls: 0 for no effect and ±100 for the full control effect)
[9] = Primary qHTS for Huh7 cytotoxicity: counterscreen for inhibitors of MERS-S pseudotyped particle cell entry (AID 1479147; calls by dose curve)
[10] = Primary qHTS for inhibitors of MERS-S pseudo-typed particle cell entry (AID 1479149; calls by dose curve; note: nearly all actives have a fitted effect of over 60% in size)
[11] = Primary qHTS for Vero E6 cytotoxicity: counterscreen for inhibitors of SARS-S pseudo-typed particle cell entry (AID 1479150; calls by dose curve)
[12] = biological target: Calcium and integrin-binding protein 1 (Homo sapiens) (UniProt Q99828); assay: Validation qHTS for Identification of Calcium Integrin Binding protein 1 (CIB1) Competitor (AID 1508618); note: % is set by controls: 0 for no effect and ±100 for the full control effect
Summary of the method: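 In this qHTS validation, the LOPAC set (up to 114 uM) was tested for blocking CIB1 binding to a fluorescein-tagged alphaIIb peptide, with FP detection at 480/540 nm.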

CC(O)CN1CCN(CC(=O)[O-])CCN(CC(=O)[O-])CCN(CC(=O)[O-])CC1.[Gd+3] (stereo not drawn)
inactive: outcome [1] | Potency [2] | outcome [3] | outcome [4]

O=C(O)C(Cl)Cl
inactive: outcome [1] | Potency [2] | outcome [3] | outcome [4] | outcome [5]

CCC1(CCC(C)C)C(=O)NC(=O)NC1=O
inactive: outcome [1] | Potency [2] | outcome [3] | outcome [4]

Cc1ccc(Cl)c(O)c1
inactive: outcome [1] | Potency [2] | outcome [3] | outcome [4]

Nc1ccc(Cl)cc1
inactive: outcome [1] | Potency [2] | outcome [3] | outcome [4] | outcome [5]

CC(C)Oc1cccc(NC(=O)c2ccccc2C(F)(F)F)c1
inactive: outcome [1] | Potency [2] | outcome [3] | outcome [4] | Potency [6]

O=S(=O)(c1ccc(Cl)cc1)c1ccc(Cl)cc1
inactive: outcome [1] | Potency [2] | outcome [3] | outcome [4]

CC1(C)CC/C(=C/c2ccc(Cl)cc2)C1(O)Cn1cncn1 (stereo not drawn)
inactive: outcome [1] | Potency [2] | outcome [3] | outcome [4] | outcome [5]

Nc1ccc([N+](=O)[O-])cc1
inactive: outcome [1] | Potency [2] | outcome [3] | outcome [4] | outcome [5]

O=S(=O)(O)C(F)(F)C(F)(F)C(F)(F)C(F)(F)F
inactive: outcome [1] | Potency [2] | outcome [3] | outcome [4] | outcome [5]

S=C(SSC(=S)N1CCCCC1)N1CCCCC1
inactive: outcome [1] | Potency [2] | outcome [3]

CC(Cc1ccc(O)cc1)NCC(O)c1cc(O)cc(O)c1 (stereo not drawn)
inactive: outcome [1] | outcome [7] | Potency [2] | outcome [3] | Potency [8] | Potency [9] | Potency [10] | Potency [11] | outcome [4] | outcome [12] | outcome [5]

O=[N+]([O-])c1cc([N+](=O)[O-])c2ccccc2c1
inactive: outcome [1] | Potency [2] | outcome [3] | outcome [4] | outcome [5]

O=C(O)COc1nc(Cl)c(Cl)cc1Cl
inactive: outcome [1] | Potency [2] | outcome [3] | outcome [4]

COC(=O)c1cncn1C(C)c1ccccc1 (stereo not drawn)
inactive: outcome [1] | Potency [2] | outcome [3] | Potency [8] | Potency [9] | Potency [10] | Potency [11] | outcome [4] | outcome [5]

CC1=C(C(=O)O)N2C(=O)[C@@H](N)[C@H]2SC1
inactive: activity change, negative = inhibition [1] -3.5% [at 19 µM] | activity change, negative = inhibition [2] 5.52% [at 26.6 µM] | activity change, negative = inhibition [3] 6.57% [at 23.8 µM] | activity change [4] -1.92% [at 1.78 µM]

O=C(O)COc1ccccc1
inactive: outcome [1] | Potency [2] | outcome [3] | Potency [8] | Potency [9] | Potency [10] | Potency [11] | outcome [4] | outcome [5]

O=[N+]([O-])c1ccc([As](=O)(O)O)cc1
inactive: outcome [1] | Potency [2] | outcome [3] | Potency [8] | Potency [9] | Potency [11] | outcome [4] | outcome [5]

CCC(=O)O[C@@H]1C=C2CCC3C(CCC4(C)C3CC[C@@H]4OC(=O)CC)C2CC1 (stereo partly drawn)
inactive: outcome [1] | Potency [2] | outcome [3] | Potency [8] | Potency [9] | Potency [10] | Potency [11] | outcome [4]

CC(C)(C)C(O)C(Oc1ccc(Cl)cc1)n1cncn1 (stereo not drawn)
inactive: outcome [1] | Potency [2] | outcome [3] | outcome [4] | outcome [5]

CCOP(=O)(NC(C)C)Oc1ccc(SC)c(C)c1 (stereo not drawn)
inactive: outcome [1] | Potency [2] | outcome [3] | outcome [4] | outcome [5]

C=CCC1=C(C)C(OC(=O)C2C(C=C(C)C)C2(C)C)CC1=O (stereo not drawn)
inactive: outcome [1] | Potency [2] | outcome [3] | outcome [4]

O=C(Nc1ccccc1-c1ccc(Cl)cc1)c1cccnc1Cl
inactive: outcome [1] | Potency [2] | outcome [3] | outcome [4]

Fc1cc(Br)ccc1CBr
inactive: outcome [1] | Potency [2] | outcome [3] | outcome [4] | outcome [5]

C1CCC(NC2CCCCC2)CC1
inactive: outcome [1] | Potency [2] | outcome [3] | Potency [8] | Potency [9] | Potency [10] | Potency [11]

CCCCC(CC)COC(=O)c1ccccc1C(=O)OCC(CC)CCCC (stereo not drawn)
inactive: outcome [1] | Potency [2] | outcome [3] | outcome [4] | outcome [5]

COC(C)(C)CCCC(C)C/C=C/C(C)=C/C(=O)OC(C)C (stereo not drawn)
inactive: outcome [1] | Potency [2] | outcome [3] | outcome [4]

CC[N+]1(CCOC(=O)C(O)(c2ccccc2)c2ccccc2)CCCCC1
inactive: outcome [1] | Potency [2] | outcome [3] | Potency [8] | Potency [9] | Potency [10] | Potency [11] | outcome [4] | outcome [5]

Cc1cc(O)ccc1Cl
inactive: outcome [1] | Potency [2] | outcome [3] | Potency [8] | Potency [9] | Potency [10] | Potency [11] | outcome [4] | outcome [5]

CC(C)(C)NC[C@H](O)c1ccc(O)cc1Cl
inactive: outcome [1] | Potency [2] | outcome [3] | outcome [4] | outcome [5]

O=[N+]([O-])/N=C1\NCCN1Cc1ccc(Cl)nc1
inactive: outcome [1] | Potency [2] | outcome [3] | Potency [8] | Potency [9] | Potency [10] | Potency [11] | outcome [4] | outcome [5]

CCCCOC(=O)c1ccccc1C(=O)OCc1ccccc1
inactive: outcome [1] | Potency [2] | outcome [3] | outcome [4] | outcome [5]

CC(C)NCC(O)c1ccc([N+](=O)[O-])cc1 (stereo not drawn)
inactive: outcome [1] | Potency [2] | outcome [3] | outcome [4] | outcome [5]

c1cc2ccc3cccc4ccc(c1)c2c34
inactive: outcome [1] | Potency [2] | outcome [3] | outcome [4] | outcome [5]
